Results as given in PubChem BioAssay AID1159580 (chemical genetic matrix, 2015).
The campaign covered roughly 5,500 compounds. About 2,000 (36%) were called active. About 18% were inconclusive and are not listed. Cut-off read from the data, not from the text of the source: active = normalized growth mostly below about 0.91 (no sharp cut-off); inconclusive = no clear call, values can overlap the other calls; inactive = mostly above about 0.92. Some of the results follow.

Test: chemical genetic growth profiling, strain panel (AID 1159580);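 note: tested at 20 µM; growth read once vehicle control cultures reached saturation at 30 °C; 1 = growth at the plate median or of vehicle wells; lower values mean less growth of the strain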
Conditions: growth OD
[1] = S. cerevisiae deletion strains, locus YAL040C, strain CLN3, hits give low values
[2] = S. cerevisiae deletion strains, locus YCL061C, strain MRC1 (second series), hits give low values
[3] = S. cerevisiae deletion strains, locus YER002W, strain NOP16, hits give low values
[4] = S. cerevisiae deletion strains, locus YGR229C, strain SMI1, hits give low values
[5] = S. cerevisiae deletion strains, locus YMR263W, strain SAP30, hits give low values
[6] = S. cerevisiae deletion strains, locus YMR307W, strain GAS1, hits give low values
[7] = S. cerevisiae deletion strains, locus YNL175C, strain NOP13, hits give low values
[8] = S. cerevisiae deletion strains, locus YNL197C, strain WHI3, hits give low values
[9] = S. cerevisiae deletion strains, locus YNL224C, strain SQS1, hits give low values
[10] = S. cerevisiae deletion strains, locus YOR083W, strain WHI5 (second series), hits give low values
[11] = S. cerevisiae deletion strains, locus YAL013W, strain DEP1, hits give low values

Measured: normalized growth

CNCC(O)c1ccc(O)c(O)c1 (configuration not stated)
inactive: [1] 1.08 | [2] 1 | S. cerevisiae deletion strains, locus YDR363W, strain ESC2, hits give low values 1.01 | [3] 1 | S. cerevisiae deletion strains, locus YGR078C, strain PAC10, hits give low values 1.02 | [4] 0.982 | S. cerevisiae deletion strains, locus YJR075W, strain HOC1, hits give low values 1 | [5] 1.01 | [6] 1 | [7] 0.994 | [8] 0.998 | [9] 1.02 | [10] 1.02

CCOC(=O)C1(O)Oc2cc(OC)cc(OC)c2C(=O)C1c1ccccc1 (configuration not stated)
active: S. cerevisiae deletion strains, locus YBR021W, strain FUR4, hits give low values 0.837
inactive: [11] 0.969 | S. cerevisiae deletion strains, locus YBR229C, strain ROT2, hits give low values 1.01 | S. cerevisiae deletion strains, locus YCL029C, strain bik1, hits give low values 0.996 | S. cerevisiae deletion strains, locus YDL035C, strain GPR1, hits give low values 0.984 | S. cerevisiae deletion strains, locus YDL074C, strain BRE1, hits give low values 0.947 | S. cerevisiae deletion strains, locus YDL101C, strain DUN1, hits give low values 1 | S. cerevisiae deletion strains, locus YDL134C, strain PPH21, hits give low values 0.986 | S. cerevisiae deletion strains, locus YDL185W, strain tfp1, hits give low values 1 | S. cerevisiae deletion strains, locus YDL192W, strain arf1, hits give low values 0.982 | S. cerevisiae deletion strains, locus YDR101C, strain arx1, hits give low values 0.984 | S. cerevisiae deletion strains, locus YDR162C, strain NBP2, hits give low values 1 | S. cerevisiae deletion strains, locus YDR318W, strain mcm21, hits give low values 0.979 | S. cerevisiae deletion strains, locus YDR388W, hits give low values 0.976 | S. cerevisiae deletion strains, locus YDR502C, strain sam2, hits give low values 0.932 | S. cerevisiae deletion strains, locus YEL061C, strain CIN8, hits give low values 0.996 | S. cerevisiae deletion strains, locus YER110C, hits give low values 0.977 | S. cerevisiae deletion strains, locus YER155C, strain BEM2, hits give low values 0.978 | S. cerevisiae deletion strains, locus YER167W, strain BCK2, hits give low values 1 | S. cerevisiae deletion strains, locus YGL078C, strain dbp3, hits give low values 0.993 | S. cerevisiae deletion strains, locus YGL086W, strain mad1, hits give low values 0.97 | S. cerevisiae deletion strains, locus YGL248W, strain PDE1, hits give low values 0.99 | S. cerevisiae deletion strains, locus YGR135W, strain pre9, hits give low values 0.925 | S. cerevisiae deletion strains, locus YGR252W, strain gcn5, hits give low values 0.815 | S. cerevisiae deletion strains, locus YHR079C, strain IRE1 (second series), hits give low values 0.974 | S. cerevisiae deletion strains, locus YHR094C, strain hxt1, hits give low values 0.981 | S. cerevisiae deletion strains, locus YHR129C, strain ARP1, hits give low values 0.993 | S. cerevisiae deletion strains, locus YHR200W, strain rpn10, hits give low values 0.959 | S. cerevisiae deletion strains, locus YIL066C, strain RNR3, hits give low values 1 | S. cerevisiae deletion strains, locus YIL073C, strain SPO22, hits give low values 0.968 | S. cerevisiae deletion strains, locus YIL125W, strain kgd1, hits give low values 0.989 | S. cerevisiae deletion strains, locus YIR030C, strain dcg1, hits give low values 0.983 | S. cerevisiae deletion strains, locus YJL095W, strain BCK1, hits give low values 0.97 | S. cerevisiae deletion strains, locus YJL134W, strain LCB3, hits give low values 1 | S. cerevisiae deletion strains, locus YJL168C, strain set2, hits give low values 0.977 | S. cerevisiae deletion strains, locus YJL187C, strain SWE1 (second series), hits give low values 0.971 | S. cerevisiae deletion strains, locus YJR043C, strain POL32, hits give low values 0.967 | S. cerevisiae deletion strains, locus YKL009W, strain mrt4, hits give low values 0.985 | S. cerevisiae deletion strains, locus YKL068W, hits give low values 1 | S. cerevisiae deletion strains, locus YKL085W, strain MDH1 (second series), hits give low values 1.01 | S. cerevisiae deletion strains, locus YKL085W, strain MDH1, hits give low values 1.01 | S. cerevisiae deletion strains, locus YKR001C, strain vps1, hits give low values 0.97 | S. cerevisiae deletion strains, locus YLR039C, strain RIC1, hits give low values 1.03 | S. cerevisiae deletion strains, locus YLR058C, strain SHM2, hits give low values 1 | S. cerevisiae deletion strains, locus YLR102C, strain apc9, hits give low values 0.976 | S. cerevisiae deletion strains, locus YLR262C, strain YPT6, hits give low values 1.03 | S. cerevisiae deletion strains, locus YLR268W, strain sec22, hits give low values 0.973 | S. cerevisiae deletion strains, locus YLR371W, strain rom2, hits give low values 0.997 | S. cerevisiae deletion strains, locus YLR418C, strain cdc73, hits give low values 0.906 | S. cerevisiae deletion strains, locus YML016C, strain PPZ1, hits give low values 0.998 | S. cerevisiae deletion strains, locus YML032C, strain rad52, hits give low values 0.97 | S. cerevisiae deletion strains, locus YML124C, strain tub3, hits give low values 0.977 | S. cerevisiae deletion strains, locus YMR078C, strain ctf18, hits give low values 0.979 | S. cerevisiae deletion strains, locus YMR223W, strain ubp8, hits give low values 0.951 | [5] 0.987 | [6] 0.979 | S. cerevisiae deletion strains, locus YNL067W, strain RPL9B, hits give low values 0.983 | S. cerevisiae deletion strains, locus YNL233W, strain BNI4, hits give low values 0.955 | S. cerevisiae deletion strains, locus YNL250W, strain rad50, hits give low values 0.979 | S. cerevisiae deletion strains, locus YNL271C, strain bni1, hits give low values 0.999 | S. cerevisiae deletion strains, locus YNL298W, strain CLA4, hits give low values 1.02 | S. cerevisiae deletion strains, locus YNL307C, strain MCK1, hits give low values 0.961 | S. cerevisiae deletion strains, locus YNL322C, strain KRE1, hits give low values 0.991 | S. cerevisiae deletion strains, locus YNR052C, strain pop2, hits give low values 0.989 | S. cerevisiae deletion strains, locus YOL006C, strain TOP1, hits give low values 0.893 | S. cerevisiae deletion strains, locus YOL012C, strain htz1 1.08 | S. cerevisiae deletion strains, locus YOL147C, strain pex11, hits give low values 0.973 | S. cerevisiae deletion strains, locus YOR061W, strain CKA2, hits give low values 1.01 | S. cerevisiae deletion strains, locus YOR069W, strain VPS5, hits give low values 0.999 | S. cerevisiae deletion strains, locus YOR136W, strain idh2, hits give low values 0.981 | S. cerevisiae deletion strains, locus YOR144C, strain elg1, hits give low values 0.988 | S. cerevisiae deletion strains, locus YOR184W, strain ser1, hits give low values 0.978 | S. cerevisiae deletion strains, locus YOR316C, strain cot1, hits give low values 0.98 | S. cerevisiae deletion strains, locus YPR119W, strain clb2, hits give low values 0.96 | S. cerevisiae deletion strains, locus YPR141C, strain kar3, hits give low values 0.99 | S. cerevisiae deletion strains, locus YPR163C, strain tif3, hits give low values 0.984 | S. cerevisiae deletion strains, locus YPR167C, strain met16, hits give low values 0.961 | S. cerevisiae deletion strains, strain wtn01, hits give low values 0.973 | S. cerevisiae strains, strain wild type, hits give low values 0.99

CCOC(=O)C12CC1/C(=N\O)c1ccccc1O2 (configuration not stated)
inactive: [11] 0.998 | [1] 1.05 | [2] 0.995 | [3] 1.02 | [4] 0.991 | S. cerevisiae deletion strains, locus YNL153C, strain GIM3, hits give low values 1.02 | [7] 1.02 | [8] 1.02 | [9] 1 | [10] 1.02
